# Counter-ions that a name gives are not always drawn.
# Tests used:
# Details in all cases: 10 µM; exposure time: 3 h pre-incubation + 3 h imaging
# [1] = test system: Danio rerio larvae (5 dpf); test: optomotor response to red moving lines, difference vs DMSO (percentage points (treated minus DMSO)); higher = more of the behaviour than the DMSO vehicle control
# Summary of the method: (§1)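 5-dpf wild-type zebrafish larvae in 96-well ProxiPlates were exposed to library drugs at 10 µM (diluted 1000× from DMSO stocks into egg water). There were 48 larvae per drug, exposed 3 h before and 3 h during imaging at 28.5 °C. Images taken every 6 s covered a 3-h program of rest, moving coloured lines and acoustic pulses, and an ImageJ macro scored movement and upper-half location. Each behaviour score is the treated-group mean minus the DMSO vehicle mean, in percentage points.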
# [2] = test system: Danio rerio larvae (5 dpf); test: activity during period 15 (no stimuli), difference vs DMSO (percentage points (treated minus DMSO)); higher = more of the behaviour than the DMSO vehicle control
# Summary of the method: as §1
# [3] = test system: Danio rerio larvae (5 dpf); test: activity during first hour (no stimuli), difference vs DMSO (percentage points (treated minus DMSO)); higher = more of the behaviour than the DMSO vehicle control
# Summary of the method: as §1
# [4] = test system: Danio rerio larvae (5 dpf); test: optomotor response to green moving lines, difference vs DMSO (percentage points (treated minus DMSO)); higher = more of the behaviour than the DMSO vehicle control
# Summary of the method: as §1
# [5] = test system: Danio rerio larvae (5 dpf); test: optomotor response to blue moving lines, difference vs DMSO (percentage points (treated minus DMSO)); higher = more of the behaviour than the DMSO vehicle control
# Summary of the method: as §1
# [6] = test system: Danio rerio larvae (5 dpf); test: startle response to 20-s acoustic pulses, difference vs DMSO (percentage points (treated minus DMSO)); higher = more of the behaviour than the DMSO vehicle control
# Summary of the method: as §1
# [7] = test system: Danio rerio larvae (5 dpf); test: optomotor response to fast red moving lines, difference vs DMSO (percentage points (treated minus DMSO)); higher = more of the behaviour than the DMSO vehicle control
# Summary of the method: as §1
# [8] = test system: Danio rerio larvae (5 dpf); test: habituation to 1-s acoustic pulses, difference vs DMSO (percentage points (treated minus DMSO)); higher = more of the behaviour than the DMSO vehicle control
# Summary of the method: as §1
# [9] = test system: Danio rerio larvae (5 dpf); test: excitability to 1-s acoustic pulses, difference vs DMSO (percentage points (treated minus DMSO)); higher = more of the behaviour than the DMSO vehicle control
# Summary of the method: as §1
smiles,measurement,setting,value
CCCCCCCN(CC)CCCC(O)c1ccc(NS(C)(=O)=O)cc1 (stereo not drawn) [Ibutilide hemifumarate],optomotor response to red moving lines,[1],10.1
same,activity during period 15,[2],-10
same,activity during first hour,[3],-4.99
same,optomotor response to green moving lines,[4],4.88
OCCN1C[C@H](O)[C@@H](O)[C@H](O)[C@H]1CO [Miglitol],activity during first hour,[3],-1.33
same,optomotor response to blue moving lines,[5],5.95
same,startle response to 20-s acoustic pulses,[6],-1.17
same,optomotor response,[7],-3.78
OCCN(CCO)c1nc(N2CCCCC2)c2nc(N(CCO)CCO)nc(N3CCCCC3)c2n1 [Dipyridamole],habituation to 1-s acoustic pulses,[8],0.822
same,excitability to 1-s acoustic pulses,[9],-3.05
same,optomotor response to red moving lines,[1],-6.85
same,activity during first hour,[3],-0.789
COc1cc2ncnc(Nc3ccc(F)c(Cl)c3)c2cc1OCCCN1CCOCC1 [Iressa],excitability to 1-s acoustic pulses,[9],18
same,optomotor response to red moving lines,[1],1.01
same,activity during first hour,[3],-5.98
same,optomotor response,[7],8.7
CN(CCOc1ccc(NS(C)(=O)=O)cc1)CCc1ccc(NS(C)(=O)=O)cc1 [Dofetilide],activity during first hour,[3],1.68
CC#C[C@]1(O)CC[C@H]2[C@@H]3CCC4=CC(=O)CCC4=C3[C@@H](c3ccc(N(C)C)cc3)C[C@@]21C [Mifepristone],excitability to 1-s acoustic pulses,[9],5.32
same,optomotor response to red moving lines,[1],3.5
same,activity during first hour,[3],-3.58
same,optomotor response to blue moving lines,[5],11
same,startle response to 20-s acoustic pulses,[6],0.769
same,optomotor response,[7],-1.97
Cc1ccc(NC(=O)c2ccc(CN3CCN(C)CC3)cc2)cc1Nc1nccc(-c2cccnc2)n1 [Imatinib mesylate],activity during first hour,[3],-12.5
same,optomotor response to blue moving lines,[5],-0.219
same,optomotor response,[7],1.11
CN1CC(=O)N2[C@H](c3ccc4c(c3)OCO4)c3[nH]c4ccccc4c3C[C@@H]2C1=O [Tadalafil],activity during first hour,[3],11
same,optomotor response to blue moving lines,[5],-3.81
same,optomotor response to green moving lines,[4],-0.909
same,startle response to 20-s acoustic pulses,[6],7.96
CC[C@H]1OC(=O)[C@H](C)[C@@H](O[C@H]2C[C@@](C)(OC)[C@@H](O)[C@H](C)O2)[C@H](C)[C@@H](O[C@@H]2O[C@H](C)C[C@H](N(C)C)[C@H]2O)[C@](C)(O)C[C@@H](C)CN(C)[C@H](C)[C@@H](O)[C@]1(C)O [Azithromycin],habituation to 1-s acoustic pulses,[8],4.52
same,optomotor response to red moving lines,[1],-11.1
same,activity during first hour,[3],-12.2
CNC(=O)c1cc(Oc2ccc(NC(=O)Nc3ccc(Cl)c(C(F)(F)F)c3)cc2)ccn1 [Sorafenib],optomotor response to red moving lines,[1],-10.7
same,activity during period 15,[2],8.65
same,activity during first hour,[3],3.08
same,optomotor response to blue moving lines,[5],-18.5
same,startle response to 20-s acoustic pulses,[6],-4.57
CC(CCc1ccc(O)cc1)NCCc1ccc(O)c(O)c1 (stereo not drawn) [Dobutamine hydrochloride],optomotor response to red moving lines,[1],5.06
same,activity during period 15,[2],-8.99
same,activity during first hour,[3],-1.97
CC1=Nc2ccc(Cl)cc2S(=O)(=O)N1 [Diazoxide],optomotor response to red moving lines,[1],0.599
same,activity during first hour,[3],6.7
same,startle response to 20-s acoustic pulses,[6],-3.68
C[C@]12CC[C@@H]3c4ccc(O)cc4C[C@@H](CCCCCCCCC[S+]([O-])CCCC(F)(F)C(F)(F)F)[C@H]3[C@@H]1CC[C@@H]2O (stereo partly drawn),excitability to 1-s acoustic pulses,[9],2.14
same,optomotor response to red moving lines,[1],-3.73
same,activity during first hour,[3],7.08
Cc1cn([C@H]2C=C[C@@H](CO)O2)c(=O)[nH]c1=O [Stavudine],activity during first hour,[3],-4.71
